# Test results as given in the supplement of paper PMC6555819.
# System: PPARg:RXRa (NR concentration 180 nM, RXRa partner concentration 90 nM)
# Experiment: PBM binding z-score (relative to random genomic background probes); higher = stronger binding; sequences stand for … in GC…GCGATTGACAGCGTAGAATGAAGG
# In short: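 Scanned fluorescence from custom Agilent 4×180K protein-binding microarrays was regression-normalized. Binding z-scores use random background probes as reference. Ligand-free nuclear receptor dimers were incubated on the arrays for 1 h and detected with antibodies against each partner (one per run).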
row,Sequence,PBM binding z-score
1,CCACGGAGGACAGAAGGTCAGAGCTGTCCGCTTT,0.277
2,ATCTCGAGGTAAAGTTCAGTGAAAGATCGATAGA,2.53
3,CCAGACAGGTGTAAGGTAACTCAGTCTGGTACGC,0.41
4,CGAACTAGGTCATCCAGGACAGTGTATACATTGA,7.47
5,CGAACTAGGTCATCCAGGGCAGTGAATACATTGA,7.91
6,GCTTTCGGGTCAAAGGTTATAGCATGAATAGAAT,11.3
7,GCGACTGGGGTAAAGCAGGTTACCATAAGGTTGG,0.941
8,AGAATGAGGTTATGAAGATCAGGGAATTGCGGTC,1.68
9,GGAACGAGGGAAAAGTTGATAGCATCTGTCGACG,2.04
10,ATATGTAGGTTAGCTGGGTTCATTCAGACTAGGC,4.18
11,AGAATGAGGTTATAAGTAGATCAGGGAAGAAAGT,2.67
12,TCTAGCAGGCCAAAGGGTCACTCAAGAGGTACGG,3.36
13,GCGACTGGGGCAAAGCAAGTTACCATAAGGTTGG,0.964
14,GTACCAAGGTGAATAGGACGTTGATGAGTAGGCG,1.07
15,TCAAGTAGGTTACCAATGGGGCATTCAGCTTTCT,2.1
16,TCATATAGGTACTACAGGTGAAAGTCGGCATCTA,0.768
17,TCATATAAGTAAACAGGTGAAAGTCCGTAAGTTA,1.32
18,TCATGTAGGTAAATGCTAGGTGAAAGTCCGATCT,0.723
19,CCTTACGGGTCACGAGGTTATAGGACGACGAGCG,7.51
20,ATATCAAGGTGATCGTGAGGTCGTTGATACTAAC,0.923
21,TAGCCTAGGTCATGCGGGCCACTATAGTGTCGGC,2.41
22,GTACCAAGGTGAAGAGGTCGTTGATGAGTAGGCG,1.95
